According to PubChem BioAssay AID743398 (Broad Institute, 2014):
The campaign covered roughly 300,000 compounds. About 3,600 (1.2%) were called active. No stated cut-off is given here; in the data, active means activation above about 30% (passing the limit was not always enough); inconclusive means no clear call, values can overlap the other calls. The list comes from a sample in which actives are over-represented; it also holds similar structures and randomly drawn compounds.

Experiment: Wnt/beta-catenin pathway activators, primary screen, cell-based, plate reader, single point (AID 743398);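 further: 0% = neutral control wells and 100% = positive control wells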
Conditions: Wnt/beta-catenin reporter cell assay, activator, at 9.35 µM, hits give high values

activation, inactive:
COc1cccc(/C=C2\SC(=S)N(CCCC(=O)N3CCOCC3)C2=O)c1 3.86%
CC1=C(C(=O)N2CCOCC2)CC(CC(=O)NCC2CCCCC2)C(=O)N1Cc1ccc(F)cc1 (configuration not stated) -1.2%
Cn1c(S(=O)(=O)O)nc2ccccc21 -1.9%
O=c1oc2ccccc2c(=O)c2ccccc12 -3.29%
CN(C)c1ccc(CSc2ccccc2)cc1 2.13%
CC(C)c1cccc(-c2csc(C(O)c3ccccc3)n2)c1 (configuration not stated) 1.98%
O=C(CN1CCN(S(=O)(=O)/C=C/c2ccccc2)CC1)Nc1ccc(N2CCOCC2)cc1 -0.917%
Cc1cc(=O)oc2c3c(cc(OCC(=O)NCC(O)c4ccccc4)c12)OC(C)(C)CC3 (configuration not stated) -1.47%
C#CCN([C@@H](C)C(=O)OCC)S(=O)(=O)c1ccc(Br)cc1F -2.08%
COc1ccc(C(=O)Nc2nc(-c3ccc(OC)cc3)c(-c3ccc([N+](=O)[O-])cc3)s2)cc1 -2.22%
CC(C)c1ccc(/C=C/C(=O)NCCCN2CCOCC2)cc1 -3.21%
Cc1ccc2nc(-c3ccco3)c(Cc3cccc(Cl)c3)n2c1 -1.15%
COC(=O)[C@]12C[C@H](CC(=O)N3CCN(C(=O)C4CC4)CC3)C(=O)N(Cc3ccc4c(c3)OCO4)C1=C[C@H](C(C)(C)C)O[C@@H]2C -4.23%
O=C(NCc1cccc(C(F)(F)F)c1)c1ccc2sc(COCCO)nc2c1 0.012%
CCc1ccccc1NC(=O)CN1CCN(C(=O)c2cc(C3CC3)nn2-c2ccccc2)CC1 -4.73%
O=C(Cc1nn[nH]n1)NCCC1=CCCCC1 1.57%
COc1cccc(-c2cc(NC(C)=O)c3ncc(-c4cccc(C(C)=O)c4)n3c2)c1 -1.27%
CCCCn1nnnc1C(c1ccccc1)N1CCN(c2ccccc2OC)CC1 (configuration not stated) 1.03%
Cc1cc2cc3n(c2nn1)N=C(Cl)CC3 -1.61%
O=C(Cc1ccc([N+](=O)[O-])cc1)NCCS(=O)(=O)N1CCN(c2ccccc2)CC1 -2.6%
C[C@@H]1CN([C@@H](C)CO)C(=O)CCCn2nncc2CO[C@@H]1CN(C)S(=O)(=O)c1ccc(-c2ccccc2)cc1 -3.45%
COc1ccc(C2/C(=C(/O)c3ccccc3)C(=O)C(=O)N2C)c(OC)c1 (configuration not stated) 0.335%
Cc1nc2cc(NC(=O)CSc3nc4c(C)cccc4cc3C#N)ccc2s1 -2.44%
NS(=O)(=O)c1cccc(NC(=O)CN2CCCc3ccccc32)c1 -1.12%
COC(=O)[C@]1(Cc2ccccc2)NC=C(C(=O)c2ccccc2)[C@@H]1c1cccc(OC)c1 2.93%
Oc1c(CN2CCCC2)cc(COCc2ccccc2)c2cccnc12 2.52%
O=C(NCCCN1CCOCC1)c1cc(-c2ccccc2F)no1 3.67%
CN(C)c1ccc(C2Nc3ccccc3C(=O)N2NS(=O)(=O)c2ccccc2)cc1 (configuration not stated) -0.625%
CCOC(=O)c1sc(NC(=O)COc2ncnc3ccccc23)c(C(=O)OCC)c1C -6.66%
COc1ccc(OCCCn2cccc2/C=C2/C(=N)N3OC(C)=CC3=NC2=O)cc1 21%
Cc1ccc2nc(-c3ccc(NC(=O)c4cccnc4)cc3)oc2c1 4.47%
Cc1cc(/C=C2/SC(=O)N(CC(=O)N3CCCC3)C2=O)c(C)n1C -1.52%
CCc1nc2c(OCCOc3ccccc3)cccn2c1N(C)C(=O)c1cccs1 -2.69%
CC(NC(=O)CSc1nc2c(cc1C#N)CN(C)CC2)c1ccccc1 (configuration not stated) -0.152%
COc1cccc(NC(=O)C2(C)CCN2C(=O)CCC2CCCC2)c1 (configuration not stated) -2.67%
COc1cccc(/C=C/c2ccc3ccccc3n2)c1OC(C)=O -2.71%
CC(=O)Nc1ccc(Nc2c3ccccc3nc3ccccc23)cc1 -1.24%
Cc1cccc(CNC(=O)c2sc(=O)n(Cc3ccccc3C)c2C)c1 -2.16%
COCCNC(=O)c1ccc2nc(Cc3ccc(OC)c(OC)c3)oc2c1 1.55%
CCCCCn1nnnc1-c1nc2cc3ccccc3cc2[nH]c1=O -1.88%
COc1cc(NC(=O)C2=C(C)OCCS2)c(Cl)cc1C(=O)NCCCN1CCCC(C)C1 (configuration not stated) 2.04%
CCOC(=O)N1CCC(Nc2c(NCCCN3CCN(CC)CC3)c(=O)c2=O)CC1 1.91%
COc1ccc(C(C)(O)c2nc(-c3cc(F)cc(F)c3)cs2)cc1 (configuration not stated) -1.38%
COc1ccc(-c2[nH]ncc2CN(C)Cc2cccnc2)c(F)c1 8.31%
O=C(c1ccncc1)N1CCN(c2ccc3ccccc3n2)CC1 3.16%
O=S1(=O)c2c(cccc2N2CCCC2)O[C@H](COCc2ccccc2)CN1C1CC1 -2.59%
CCCCCCCCN1C(=O)[C@@H](CC(=O)N2CCN(C(=O)OCC)CC2)C[C@@]2(C(=O)OC)C1=C[C@H](C1CCCC1)O[C@@H]2C -4.17%
CCCCCCCCN1C(=O)[C@@H](CC(=O)NCCCC)C[C@@]2(C(=O)OC)C1=C[C@H](C(C)(C)C)O[C@@H]2C -3%
Cc1cc2c(cc1C)N1C(=O)c3cc4ccccc4cc3NC(=O)C1C(=O)N2 (configuration not stated) -1.58%
COc1ccc(-c2cc(C(=O)NCCCn3ccnc3)no2)cc1 6.05%
O=C1CC(c2ccccc2)=NN1c1ccc([N+](=O)[O-])cc1 5.66%
CC1CC(C)CN(CC(=O)Nc2ccc(S(N)(=O)=O)cc2)C1 (configuration not stated) -0.27%
CCOc1ccccc1C(=O)N1CCC[C@@H]1C(=O)N1CCC[C@H]1C(=O)NCc1ccccc1 1.73%
O=S1(=O)c2ccc(Br)cc2-n2nncc2CN1Cc1cccc(Cl)c1 -0.853%
C[C@H](CO)N1C[C@H](C)[C@@H](CN(C)C(=O)Nc2ccccc2F)OCc2cn(nn2)CCCC1=O -2.87%
OC[C@@H]1CN(Cc2ccc(F)cc2)C[C@H](n2cnc3c(NC4CCCC4)ncnc32)O1 -2.91%
O=C(O)Cn1cnc2c(NCc3ccccc3)ncnc21 -0.517%
COc1ccc(Cc2nc3ccc(C(=O)NCC4CCOCC4)cc3o2)cc1OC 7.09%
Cc1nn(CC(=O)Nc2ccc(F)cc2)c(=O)c2ccccc12 -0.309%
Cc1ccccc1N(C(=O)CNC(=O)c1cccs1)C(C(=O)NC1CCCC1)c1ccncc1 (configuration not stated) -0.349%
Cc1ccn(CCC(=O)N2c3ccccc3CC2C)n1 (configuration not stated) -0.727%
Cc1c(C(=O)NCC2CCCO2)sc2nc(-c3ccccc3)cn12 (configuration not stated) 8.78%
Cc1ccc(C(=O)NNC(=O)c2cccs2)cc1 6.9%
CCc1nc2c(OCc3ccc(Cl)cc3Cl)cccn2c1N(C)C(=O)C(C)C -1.94%
CCCCCCN1CCN(C2CN(Cc3cn(Cc4ccc(F)cc4)nn3)S(=O)(=O)C2)CC1 (configuration not stated) -5.62%
CC(O)(c1cccc(F)c1)c1nc(-c2ccc3c(c2)OCO3)cs1 (configuration not stated) -1.63%
COC(=O)[C@]12C[C@H](CC(=O)NCCc3ccccc3OC)C(=O)N(Cc3ccccc3)C1=C[C@H](C(C)C)O[C@@H]2C1CC1 -2.31%
Cc1cccc(C)c1NC(=O)CSc1ccc([N+](=O)[O-])cn1 -1.27%
COC(=O)[C@]12C[C@H](CC(=O)NCc3ccccc3)C(=O)N(CCC3=CCCCC3)C1=C[C@H](C(C)(C)C)O[C@@H]2C -7.29%
COc1cccc(OCC(=O)NCCS(=O)(=O)N2CCN(c3ccccc3)CC2)c1 -0.863%
O=c1cc(Cn2nnc(-c3ccc(Cl)cc3)n2)nc2sccn12 3.21%

activation, active:
Cc1ccc(C(=O)Nc2ccn(C)n2)cc1 55.8%
OC(c1ccccc1)c1nc(-c2cnc3ccccc3c2)cs1 (configuration not stated) 50.7%
COc1ccc(C2=NN(C(=O)c3ccccc3C(=O)O)C(c3ccccc3O)C2)cc1 (configuration not stated) 42.7%
CCC(=O)Nc1sc(C(=O)Nc2ccccc2)c(C)c1C(=O)OC 68.1%
O=C(/C=C/c1cnc2ccccc2n1)NC1CCCCCC1 49.2%
Oc1cccc(/C=N/Nc2ccc(Cl)nn2)c1O 125%
O=C(Nc1ccc2c(c1)OCCO2)C1CCCN(c2ncccn2)C1 (configuration not stated) 45.5%
Cc1ccc(NC(=O)Nc2ccc3oc(C)nc3c2)cc1 53.7%
O=C(NCC(=O)N(Cc1cccs1)C(C(=O)NC1CCCCC1)c1ccco1)c1cccs1 (configuration not stated) 67.7%
COc1ccccc1N1CCN(/N=C/c2ccc(O)cc2O)CC1 37.4%
COc1ccc(C2Nc3ccccc3C(=O)N2c2ccc(Cl)cc2)cc1Cn1cc([N+](=O)[O-])cn1 (configuration not stated) 63.8%
Fc1ccc(-c2csc(-c3ccc(C4SCCS4)cc3)n2)cc1F 34%
Cn1c(=NC(=O)c2cnccn2)sc2ccccc21 40.5%
O=C(CSC(=S)N1CCCCC1)c1c(F)cccc1F 58.4%
Brc1ccc2nc(N3CCCC3)sc2c1 43.7%
COc1cc(OC)cc(-c2cc3ccc(F)cc3cn2)c1 42.1%
